Measurements: PubChem BioAssay (NCATS)
Active and inactive are the calls of the source. The call rests on the fitted dose curve; in most records, active means well fitted curve in the direction sought with a large enough effect; inconclusive means small, poorly fitted or top-dose-only effect, or effect the other way, or another doubt; inactive means no such curve, though single readings can be large or run the other way.

Assay: Inducers of the Endoplasmic Reticulum Stress Response (ERSR) in human glioma: Validation (AID 504836); further: 0% is about no effect
Settings: human glioma cells, ER stress response reporter; series mostly up to 38.3 µM; activation: at the top concentration
Text: Primary protein unfolding takes place for many diseases, including diabetes and hypoxia, , and triggers a reaction in the cells called ER stress response (ERSR). ). ERSR is designed as a repair mechanism, but ultimately leads to cell death via apoptosis if conditions triggering protein unfolding persist (1). The molecular clue to ERSR activation is the enhancement of the expression of key molecular chaperones, including the glucose regulated protein (GRP) 78. GRP78 is the main sensor for protein folding and the main actuator of the ERSR.
In a collaboration between the Southern Research Institute and the NIH Chemical Genomics Center, a cell based screen was developed that reliably uses GRP78 as a sensor to identify small molecules as inducers of ERSR. In resting conditions, GRP78 binds proteins and acts as a natural repressor. Once unfolded proteins are present in the ER, GRP78 releases some of the repressors and binds to the unfolded proteins. The release of the repressors executes the ERSR program. Using a human glioma cell line in a miniaturized, luminescent format, a high-throughput screen was developed to identify actuators of the ERSR.
(1) Soboloff, J. and S. A. Berger (2002). "Sustained ER Ca2+ depletion suppresses protein synthesis and induces activation-enhanced cell death in mast cells." J Biol Chem 277(16): 13812-20.
NIH Chemical Genomics Center [NCGC]
NIH Molecular Libraries Probe Centers Network [MLPCN]
Assay Submitter (PI): Maurizio Grimaldi, Southern Research Institute
Stable transfected human glioma cell line, U87-MG, are dispensed at density 1000 cells/well into Greiner white solid bottom 1536-well assay plates. Compounds are transferred via Kalypsys pin tool equipped with 1536-pin array (10nl slotted pins, V&P Scientific, San Diego, CA). The assay plates will be incubated for 16 hours and developed by adding appropriate quantities of the Promega Bright Glo reagent. The plates will be incubated at room temperature for 10 minutes prior to being transferred into a ViewLux high-throughput CCD imager (PerkinElmer), wherein end-point measurements of luminescence are acquired.

Compound	activation
O=C(CCCCCN1CCN(c2ccccc2-c2ccccc2)CC1)NC1CCCc2ccccc21 (stereo unspecified)	-1.23% (inactive)
Cc1ccccc1/C=C/C1=NCCN1	-4.43% (inactive)
CC[C@@H](CO)Nc1nc(NCc2ccccc2)c2ncn(C(C)C)c2n1	-4.52% (inactive)
O=C1C(SCCO)=C(SCCO)C(=O)c2ccccc21	-11.8% (inactive)
O=C(c1ccc(Cl)cc1)N1CCN(c2ccc([N+](=O)[O-])c3ncccc23)CC1	0.014% (inactive)
[N-]=[N+]=Nc1ccc(C(=O)CSC[C@H](NC(=O)CC[C@H](N)C(=O)O)C(=O)NCC(=O)O)cc1	0.912% (inactive)
C1CCC(N=C(NC23CC4CC(CC(C4)C2)C3)N2CCOCC2)CC1	0.37% (inactive)
COC1=C(OC)C(=O)c2ccccc2C1=O	-3.47% (inactive)
CC1(C)C(=O)N(CCN2CCC(C(=O)c3ccc(F)cc3)CC2)c2ccccc21	-0.181% (inactive)
C=CCc1cccc(C=NNC(=O)CN2CCN(Cc3ccccc3)CC2)c1O	-1.84% (inactive)
Nc1ncnc2c1c(-c1ccc(Oc3ccccc3)cc1)cn2C1CCCC1	-3.09% (inactive)
CC#CCOC(=O)c1c(C)nc2sc3c(c2c1N)CCC(O)C3 (stereo unspecified)	-2.64% (inactive)
NC(N)=NC(=O)c1nc(Cl)c(N2CCCCCC2)nc1N	0.786% (inactive)
CCCCOC(=O)NS(=O)(=O)c1sc(CC(C)C)cc1-c1ccc(Cn2c(CC)nc3c(C)cc(C)nc32)cc1	6.38% (inactive)
CC[C@@H](C)[C@H]1O[C@]2(CC[C@H]1C)C[C@@H]1C[C@@H](CC=C(C)[C@@H](O[C@H]3C[C@H](OC)[C@@H](O[C@H]4C[C@H](OC)[C@@H](O)[C@H](C)O4)[C@H](C)O3)[C@@H](C)C=CC=C3CO[C@@H]4[C@H](O)C(C)=C[C@@H](C(=O)O1)[C@]34O)O2	-6.8% (inactive)
O=C1c2ccccc2C(=O)c2c(NCCc3ccc(O)cc3)ccc(NCCc3ccc(O)cc3)c21	-9.57% (inactive)

Compound	activation
COc1ccccc1N1CCN(CCN(C(=O)c2ccc(I)cc2)c2ccccn2)CC1	0.935% (inactive)
C=C1C(=O)O[C@@H]2[C@H]3O[C@]3(C)CCC=C(C)CC[C@@H]12	-11.7% (inactive)
Oc1ccc(/C=C/c2ccc(/C=C/c3ccc(O)cc3)c(Br)c2)cc1	1.07% (inactive)
COc1ccccc1N1CCN(CCCCNS(=O)(=O)c2cccc3c(N(C)C)cccc23)CC1	4.66% (inactive)
CC(C)(C)c1ccc(/C=C/C(=O)Nc2ccc3c(c2)OCCO3)cc1	6.13% (inactive)
Cc1cc2c(cc1Cl)N(C(=O)Nc1ccc(Oc3cccnc3C)nc1)CC2	-1.57% (inactive)
CCCCCCCC/C=C\CCCCCCCC(=O)NCCc1ccc(O)c(O)c1	-0.962% (inactive)
Cc1cc(NC2CCCCC2)nc(-n2nc(C)cc2C)n1	-3.1% (inactive)
CCN(c1nc(N)c(C(=O)N=C(N)N)nc1Cl)C(C)C	-1.85% (inactive)
NS(=O)(=O)C#Cc1ccccc1	-11.6% (inactive)
c1cnc2c(c1)ccc1cccnc12	-3.16% (inactive)
O=[N+]([O-])c1ccc2c(c1)S(=O)(=O)C=C2	-11.5% (inactive)
CC(C)(C)c1cc(/C=C(\C#N)C(N)=S)cc(C(C)(C)C)c1O	-7.65% (inactive)
CSc1ccccc1N1CCN(CCCCCC(=O)NC2CCCc3ccccc32)CC1 (stereo unspecified)	-2.47% (inactive)
COc1ccccc1CNCCCCCCNCCCCCCCCNCCCCCCNCc1ccccc1OC	-4.85% (inactive)
